# L3MBTL1 inh: inhibitors of human L3MBTL1; Q9Y468; AlphaScreen L3MBTL1–H3K9me1 peptide binding; Potency, µM (top dose mostly 57.1 µM), without a hit: at the highest dose activity, negative = inhibition, hits mostly inhibitors; 230,000 tested, 0.66% active; AID 485360; also: potency is read from the fitted curve at half-maximal effect; % is scaled to controls: 0 for no effect and ±100 for the full control effect; nearly all actives have a fitted effect of over 60% in size
#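 L3MBTL1 (50 nM) pre-complexed 30 min with biotinylated H3(1-15)K9me1 peptide (75 nM), then compounds added for 30 min at room temperature; AlphaScreen streptavidin donor/nickel chelate acceptor beads (10 ug/mL final) read after 30 min dark incubation.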
# JMJD2A Tudor: JMJD2A Tudor domain (human) inhibition. AlphaScreen JMJD2A-Tudor / H3K4me3 peptide binding. Potency, µM (doses to about 114 µM), inactives show at the highest dose activity change, negative = inhibition, actives largely listed as inhibitors. 390,000 tested, 4.4% active. AID 504339; also: potency is read from the fitted curve at half-maximal effect; % is scaled to controls: 0 for no effect and ±100 for the full control effect; nearly all actives have a fitted effect of over 50% in size
# PI5P4Ka inh: PI5P4K alpha (human) kinase inhibition. max response, %. P48426. PI5P4Kalpha enzyme, ADP-Glo luminescence, 60 min; stronger effect = lower value. 330,000 tested, 1.2% active; active = max response of -50% or lower; inconclusive = between -30% and -50%; inactive = -30% or higher; also: value at the top dose of about 77 µM; % is scaled to controls: 0 for no effect and ±100 for the full control effect
#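 qHTS, 1536-well: enzyme/substrate mix, compound by pin tool, 5 microM ATP final; RT 60 min; ADP-Glo reagents 1 (45 min) then 2 (30 min); luminescence.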
# BAZ2B block: BAZ2B (human) inhibition. 360,000 tested, 4.4% active. Q9UIF8. Potency, µM (doses to about 114 µM), for inactives: at the top dose activity change, negative = inhibition, hits mostly inhibitors. AlphaScreen BAZ2B-H3K14Ac peptide displacement; also: potency is read from the fitted curve at half-maximal effect; % is scaled to controls: 0 for no effect and ±100 for the full control effect; nearly all actives have a fitted effect of over 60% in size
#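 Inhibition is scored as reduced AlphaScreen emission. The BAZ2B/b-H3(5-23)K14Ac complex (50 nM each) in PBS pH 7.4, 0.01% Tween-20 meets compound (up to 110 uM) for 30 min at RT before bead addition.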
# KDM4E inh: JMJD2E (human) inhibition. B2RXH2. JMJD2E catalytic domain, FDH-coupled NADH fluorescence (FDH is formaldehyde dehydrogenase). Potency, µM (top dose mostly 57.1 µM), without a hit: at the highest dose activity change, negative = inhibition, usual class: inhibitors. 230,000 tested, 1.6% active; active = well fitted inhibition curve with a large enough effect, not every such curve was filed as active; inconclusive = small, poorly fitted or top-dose-only effect, or another doubt; inactive = no such curve, though single readings can be large or run the other way;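 also: potency is read from the fitted curve at half-maximal effect; 0% = wells with enzyme and -100% = buffer wells without enzyme; nearly all actives have a fitted effect of over 50% in size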
# HP1b chromo inh: blocks HP1-beta chromodomain binding to methylated histone tails; AID 540317; P83916; 390,000 tested, 0.56% active; Potency, µM (highest dose often 114 µM), inactives show at the highest dose activity change, negative = inhibition, usual class: inhibitors; AlphaScreen HP1-beta / biotin-H3K9me3 peptide binding; also: potency is read from the fitted curve at half-maximal effect; nearly all actives have a fitted effect of over 70% in size
#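 AlphaScreen: HP1-beta (50 nM) preformed 30 min with biotin-H3(1-18)K9me3 peptide (50 nM) in PBS pH 7.4, 0.01% Tween-20. Compound added for 30 min at RT, then streptavidin donor/nickel chelate acceptor beads (10 ug/mL) for 30 min.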
# An asterisk follows results filed as active; ? = inconclusive; · = no result given; ! = repeats disagree; [ ] = dose if it differs, or a comment. Rows were chosen to be rich in hits. Some 5.7% of all compounds tested hit in one or more screens of this group. Unless noted, calls follow the shape of the dose curve; as a rule, active = well fitted inhibition curve with a large enough effect; inconclusive = small, poorly fitted or top-dose-only effect; inactive = no such curve, though single readings can be large or run the other way.
SMILES,L3MBTL1 inh,JMJD2A Tudor,PI5P4Ka inh,BAZ2B block,KDM4E inh,HP1b chromo inh
c1ccc(-c2ccc(CNC3CC3)cc2)cc1,·,-10%,4,-3%,·,14%
Cc1ccc(OC(C)C(=O)N/N=C/c2ccccn2)cc1 (stereo unspecified),85%,-9%,-2,71µM*,-7%,39%
CCOC(=O)c1sc2nccc(N(C)C)c2c1N=CNOC,·,25µM*,-6,22%,-6%,37%
Cc1[nH]c2ccccc2c1/C=N/Nc1nc2ccccc2[nH]1,·,45µM*,?,28µM*,0%,?
CC(=O)NC1=NC(=O)/C(=C/c2cc(C)n(-c3ccc(NC(C)=O)cc3)c2C)S1,·,-8%,3,?,?,43%
Cc1ccc(C)c(NC(=S)NCc2ccccc2)c1,-7%,-12%,1,-25%,·,31%
CC1CN(c2ccc([N+](=O)[O-])cc2C#N)CC(C)O1 (stereo unspecified),·,-10%,0,-19%,-18%,15%
CCOc1ccc2nc(N(CCN(C)C)C(=O)c3ccc4c(c3)CCCC4)sc2c1,·,35µM*,1,?,·,-15%
C/C(=N\NC(=O)c1nc2ccccn2c1C)c1cc2ccccc2o1,·,-12%,2,-20%,?,25%
CN(C)c1ccc(C(c2ccc(N(C)C)cc2)c2ccc([N+](=O)[O-])cc2)cc1,28µM*,10µM*,9,6.3µM*,-6%,8.9µM*
COCCCNCCCCOc1cccc(Br)c1,10%,2.5µM*,-6,?,?,-13%
Cc1cc2oc(C(=O)N(Cc3ccco3)Cc3ccccc3Cl)c(C)c2cc1C,·,-6%,·,3%,·,44%
CCOc1ccc2c(ccc(/C=C/c3cc(C)c4cccnc4c3O)[n+]2C)c1,·,10µM*,-85*,·,·,?
CCOc1cc(S(=O)(=O)NCCc2c(C)[nH]c3ccc(C)cc23)ccc1Br,·,?,·,?,·,-3%
C#CCOCCOCCOCCNc1nc(N2CCN(C(=O)[C@H](C(C)C)n3cc(CCO)nn3)CC2)nc(N2CCN(C(=O)[C@H](Cc3ccc(O)cc3)n3cc(CCO)nn3)CC2)n1,·,-18%,2,·,·,35%
CCCc1cnc2c(c1SCc1cccc(F)c1)c(=O)n(C)c(=O)n2C,·,7%,·,0%,·,49%
CCN1C(=O)/C(=C/c2cn(-c3ccccc3)nc2-c2cccnc2)SC1=S,·,-26%,1,·,·,1%
C=CCNc1nc(-c2ccc(O)c(C(N)=O)c2)cs1,·,14µM*,-58*,?,-22%,-14%
Cc1ccc(C)c(S(=O)(=O)NCCc2csc(-c3ccc(Cl)cc3)n2)c1,·,4%,·,30%,·,24%[57 µM]
COc1ccc(N2CCN(C(=O)Cc3ccc(OC)c(OC)c3)CC2)cc1,-23%,13µM*,?,8%[0.457 µM],·,-19%
N#Cc1c(N)nc(N)nc1Nc1ccc(Br)cc1,1%,-20%,-52*,-5%,-16%,1%
COc1ccc(Cn2ccc3nc(C)c(C(=O)N4CCN(c5cccc(OC)c5)CC4)cc3c2=O)cc1,·,?,·,-33%,·,0%
CCC(/C=C1\Oc2ccc(OC)cc2N1C)=C\c1sc2ccccc2[n+]1CCCS(=O)(=O)[O-],·,-10%,1,·,·,39%
O=c1cc(-c2ccccc2)oc2cc(O)c(O)cc12,·,·,·,·,28µM*,·
Cc1ccc2occ(CC(=O)N(Cc3ccc(C(C)C)cc3)C3CCS(=O)(=O)C3)c2c1 (stereo unspecified),·,-13%,·,-24%,·,30%
CC1(C)Cc2ccccc2C(NNC(=O)c2ccccn2)=N1,·,45µM*,3,32µM*,25µM*,27%
Cc1cccc(NC(=O)CN2C(=O)S/C(=C\c3ccc(-c4cccc(C(=O)O)c4C)o3)C2=O)c1,·,79µM*,-3,?,?,?
